Test results taken from PubChem BioAssay (NCATS).
Results filed as inconclusive are left out. The source made the active and inactive calls. The call rests on the fitted dose curve; in most records, active means well fitted activation curve with a large enough effect; inconclusive means small, poorly fitted or top-dose-only effect, or another doubt; inactive means no such curve, though single readings can be large or run the other way.
Potency means the concentration at half of the fitted maximal effect.

These compounds were tested against Rap guanine nucleotide exchange factor 3 (Homo sapiens) (UniProt O95398) (assay: Counterscreen qHTS for agonist of cAMP-regulated guanine nucleotide exchange factor 3 (EPAC1) (AID 1645889; further: nearly all actives have a fitted effect of over 40% in size; on activation: % of control where 0% means no effect)). Conditions: EPAC1 Rap1B-BODIPY-GDP exchange, fluorescence; series mostly up to 154 µM; activation: at the top concentration.
In short: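 Measured: fluorescence of BODIPY-GDP bound to Rap1B, which falls as exchange proceeds. Conditions include 50 uM competing GDP, 5 and 30 min reads, and a later cAMP challenge for antagonist detection.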
For `COc1ccc(-c2oc3cccnc3c2C#CCO)cc1`, the “activation” value was 8.73% (inactive).
With `COC(=O)c1cc(OC)nc2ccc(Br)cc12` the “activation” value was -0.285% (inactive).
With `CCOC(=O)c1cc2n(c1N)-c1ccccc1C2=O` the Potency was 31.6 µM (active).
`CCN(CC(=O)Nc1ccccc1C(F)(F)F)C(=O)CCOc1ccccc1C` was tested, and the activation was 1.11% [at 30.8 µM] (inactive).
With `COc1cccc(OCCOc2ccc(/C=C3\C(=N)N4N=C(S(C)(=O)=O)SC4=NC3=O)cc2OC)c1` the “activation” value was 10.2% (inactive).
For `Cc1sc(N)c(C(=O)c2ccccc2Cl)c1C`, the “activation” value was 23% (inactive).
For `O=C(NS(=O)(=O)c1ccc2ccc(S(=O)(=O)NCCSc3ccccc3)cc2c1)c1cccc2ccccc12`, the “activation” value was 18.9% (inactive).
In the case of `COc1ccc(N2CCN(C(=O)c3cc(C)on3)CC2)cc1`, the “activation” value is reported as 4.77% (inactive).
`COc1ccc(N(C)S(=O)(=O)c2cccc3nsnc23)cc1` was tested, and the “activation” value was 3.3% (inactive).
